Drawing on PubChem BioAssay (NCI), this text covers growth inhibition for 8 molecules.

A short description of the assay: NCI Yeast Anticancer Drug Screen. Data for the wt1 strain (AID 149).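 Note: 0% = growth of vehicle-treated wt1 cultures.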 As to conditions: S. cerevisiae wt1 strain (SPY 50644) growth inhibition, stronger effect = higher value. How it is done:
Growth inhibition of yeast strains with defined genetic alterations is measured as a screen for potential anti-cancer activity. Selected strains with alterations in DNA damage repair or cell cycle control were exposed to compounds and growth inhibition was measured relative to vehicle treated controls. The strain used in this assay is wt1

The structures appear in SMILES notation. The panel holds about 79,000 compounds, 15% with a hit somewhere; the sample as a whole holds those more often. Values without a mark were called inactive. The source made the active and inactive calls. Cut-off read from the data, not from the text of the source: active = growth inhibition above about 70%; inactive = the rest.

With `C/C(=N\Nc1ccc([N+](=O)[O-])cc1[N+](=O)[O-])c1sc(-n2nc(-c3ccccc3)cc2-c2ccccc2)nc1C`, the growth inhibition is -21% (at 1.2 µM); -4% (at 3.7 µM); -13% (at 11.0 µM); -1% (at 33.0 µM); -4% (at 100.0 µM).
For the molecule `O=C(O)CCCC1CCCc2c1ccc1ccccc21` (stereo not given), the growth inhibition reads like this: (at 1.2 µM) -3%; (at 3.7 µM) 2%; (at 11.0 µM) 2%; (at 33.0 µM) 38%; (at 100.0 µM) 99% (active).
For the molecule `CCCCCOC(=S)SC(=O)OCC`, the growth inhibition runs as follows: (at 1.2 µM) -4%; (at 3.7 µM) -1%; (at 11.0 µM) 8%; (at 33.0 µM) 35%; (at 100.0 µM) 64%.
Turning to `O=C1c2cccnc2C(=O)C2C3C=CC(C3)C12` (stereo not given), the growth inhibition is 16% (at 1.2 µM); 20% (at 3.7 µM); 43% (at 11.0 µM); 91% (active) (at 33.0 µM); 99% (active) (at 100.0 µM).
As to `CN(C)c1ccc(C2CC(C)(O)Oc3cc4c(cc32)OCO4)cc1` (stereo not given), the growth inhibition is 0% (at 1.2 µM); 5% (at 3.7 µM); 1% (at 11.0 µM); 1% (at 33.0 µM); 7% (at 100.0 µM).
Turning to `Cc1nc(Nc2ccccc2[N+](=O)[O-])sc1C(=O)CC(=O)C(=O)Nc1c(C(C)C)cccc1C(C)C`, the growth inhibition (at 1.2 µM) was 2%; the growth inhibition (at 3.7 µM) is 4%; the growth inhibition (at 11.0 µM) is 3%; the growth inhibition (at 33.0 µM) was 5%; the growth inhibition (at 100.0 µM) is 4%.
For the molecule `CC(C)(C)CC(C)(C)c1cc(O)c(O)c(CN2CCCCC2)c1`, the growth inhibition was 0% (at 1.2 µM); 1% (at 3.7 µM); 4% (at 11.0 µM); 10% (at 33.0 µM); 7% (at 100.0 µM).
Taken in the same sequence, the figures for `O=[N+]([O-])c1cc(F)c(F)cc1Sc1cc(F)c(F)cc1[N+](=O)[O-]` were -4%, 8%, 85% (active), 98% (active) and 98% (active).
